According to PubChem BioAssay:

Tested on: not listed separately
Test: small-molecule microarray binders of probe aLefty2, primary screen, biochemical, biotinylated probe, 635/667 nm fluorescence (AID 1094);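 also: score merges spot fluorescence near 667 nm with spot signal-to-noise ratio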
Conditions: higher = more signal
With `O=C1OCC=C[C@H]2OC34C=CCN(CCN5CCOCC5)C(=O)[C@H]3N(CCCCCCO)C(=O)[C@@H]4[C@@H]12` (some centres undefined) the composite z-score was -0.0009.
In the case of `NC(=O)[C@]1(Cc2ccccc2)N=C(c2ccc(OCCCO)cc2)O[C@@H]1c1ccccc1`, the composite z-score is reported as 0.0781.
Work on `COc1ccccc1CN1C(=O)c2ccccc2[C@](Cc2ccccc2I)(C(=O)NCc2ccccc2)[C@@H]1c1ccc(CO)cc1` yielded a composite z-score of 0.0023.
Compound `CCCCN1CC=CC23O[C@@H]4C=CCCOC(=O)C4[C@H]2C(=O)N(CCCO)[C@@H]3C1=O` (some centres undefined) has a composite z-score of -0.172.
`CC(C)NC(=O)[C@@]1(c2ccc([N+](=O)[O-])cc2)CC(=O)N(C(C)C)[C@@H]1c1ccc(CO)cc1` gave a composite z-score of 0.0945.
With `O=C1NC(=O)C2C1C=CC(C(O)c1cccs1)N2Nc1ccccn1` (centres undefined) the composite z-score was 0.305.
In the case of `CN(C)CCCCNC(=O)[C@@H]1C[C@@H]2C(=O)N[C@@H](CCCCN)C(=O)N2[C@@H]1c1cccc(OCCO)c1`, the composite z-score is reported as 0.197.
`C=CC[C@]1(C(=O)O)N=C(c2ccc(OCCCO)cc2)O[C@H]1c1ccccc1CN=[N+]=[N-]` showed a composite z-score of -0.135.

Tested on: Noggin (protein binding on small-molecule microarray)
Test: Noggin binders on small-molecule microarray, primary screen, biochemical, 635/667 nm fluorescence (AID 1095);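 also: score merges 667 nm feature fluorescence with signal to noise over triplicate slides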
Conditions: 635 nm fluorescence, higher = more signal
Compound `CCCCC(=O)N(Cc1ccccc1F)[C@@H]1CC(C(=O)NCCO)=C[C@H](Oc2c(I)cc(CO)cc2OC)[C@H]1O` has a composite z-score of 2.04.
With `COc1ccc([Si](C)(C)[C@H]2[C@H](CCO)O[C@@]3(C(=O)N(Cc4cccc(N5C(=O)c6cccc7cccc5c67)c4)c4ccccc43)[C@@H]2C)cc1` the composite z-score was 0.492.
`CC(C)C(CO)N1C(=O)[C@@H]2[C@H]3C(=O)OCC=C[C@H]3OC23C=CCN(c2ccc4ccccc4c2)C(=O)[C@@H]13` (some centres undefined) gave a composite z-score of -1.21.
Work on `CCOC(=O)C[C@H]1[C@H](OC(=O)c2ccccc2-c2ccccc2)[C@@H](NC(=O)c2ccc(-c3ccccc3)cc2)c2cc(OCCCO)ccc2N1C(=O)c1ccccc1` yielded a composite z-score of 0.603.
For `CN(C)CCCC[C@@H]1NC(=O)[C@@H]2C[C@H](C(=O)NCCCCCCN)[C@H](c3ccc(O)cc3)N2C1=O`, the composite z-score was 0.855.
Work on `CN1C(=O)C2C(C1=O)C1C=C(c3ccc(CO)cc3)C2C(C2CC2)N1Cc1sc2ccccc2c1Cl` (centres undefined) yielded a composite z-score of 0.411.
`O=C1C2C=CC(C(O)c3ccc(B(O)O)cc3)N(Nc3ccc([N+](=O)[O-])cc3)C2C(=O)N1c1ccccc1` (centres undefined) gave a composite z-score of 0.288.
Work on `CCCNC(=O)[C@@]1(C)c2ccccc2C(=O)N(Cc2ccc(OC(F)(F)F)cc2)[C@H]1c1ccc(CO)cc1` yielded a composite z-score of -0.432.
`[N-]=[N+]=NCc1ccccc1[C@H]1OC(c2ccc(OCCCO)cc2)=N[C@@]1(Cc1ccccc1)C(=O)O` showed a composite z-score of 0.462.
For `CCCC[C@@H]1C[C@H]1[C@@H](NC(=O)c1ccccc1)c1ccc(-c2ccccc2)cc1`, the composite z-score was 0.364.
With `C=C(CCCC)/C(=C/C[C@H](OC(C)=O)c1ccc(CO)o1)c1cc(C(=O)OC)ccc1OC` the composite z-score was 1.8.
With `COc1ccc([Si](C)(C)[C@@H]2[C@@H](CC(=O)N3Cc4ccccc4C[C@H]3CO)O[C@]3(C(=O)N(Cc4cccc(N5C(=O)COc6ccccc65)c4)c4ccccc43)[C@H]2C)cc1` the composite z-score was 0.812.
Compound `C=C(C)[C@@H]1CC=C(C(O)C2C=CC3C(=O)N(Cc4ccccc4)C(=O)C3N2n2cnnc2)CC1` (some centres undefined) has a composite z-score of -0.305.
Compound `C=C(C(=O)CC[C@@H](OC(C)=O)c1ccc(OCCO)cc1)C(C)C` has a composite z-score of -0.053.
Work on `COc1ccc(C(=O)Nc2cccc(CN3C(=O)[C@@]4(O[C@@H](CC(=O)N5Cc6ccccc6C[C@H]5CO)[C@H]([Si](C)(C)c5ccc(OC)cc5)[C@H]4C)c4ccccc43)c2)cc1` yielded a composite z-score of 1.25.
With `CC[C@@H]1C=C(C(=O)O)[C@H](c2ccc(C(C)C)cc2)N1S(=O)(=O)c1ccc(C)cc1` the composite z-score was -0.0177.
`[N-]=[N+]=NCc1ccccc1C[C@]1(C(=O)NCC(O)CO)COC(c2ccc(OCCCO)cc2)=N1` (some centres undefined) gave a composite z-score of -0.185.
Work on `[N-]=[N+]=Nc1ccccc1[C@@H]1OC(c2ccc(OCCCO)cc2)=N[C@]1(CCS(=O)(=O)c1ccccc1)C(=O)N1CCCCC1` yielded a composite z-score of 0.237.
In the case of `O=C1OCCC/C=C\[C@H]2OC34C=CCN(Cn5nnc6ccccc65)C(=O)[C@H]3N(CCCO)C(=O)[C@@H]4C12` (some centres undefined), the composite z-score is reported as -0.9.
For `C=CCC(OC(C)=O)[C@@H]1[C@@H](N(Cc2cc3ccccc3o2)C(=O)c2cccc3ccccc23)c2cc(OCCCO)ccc2N1C(=O)Cc1ccc(OC)cc1` (some centres undefined), the composite z-score was 0.342.
With `Cc1ccc(N2C(=O)c3ccccc3[C@@H](C(=O)NCC(C)C)[C@@H]2c2ccc(CO)cc2)nc1` the composite z-score was -0.479.
With `COCCOC(=O)N1C(=O)[C@@]2(c3ccccc31)[C@H](c1ccc(O)cc1)N1[C@H](c3ccccc3)[C@H](c3ccccc3)OC(=O)[C@H]1[C@@H]2C(N)=O` the composite z-score was -0.678.
`CN(C)CCCC[C@@H]1NC(=O)[C@@H]2C[C@H](C(=O)NCCCCCN)[C@H](c3ccc(O)cc3)N2C1=O` gave a composite z-score of -0.668.
Compound `COCCOC(=O)N1C(=O)[C@@]2(c3cc(C#CCCO)ccc31)[C@H](C(=O)NC[C@H](O)c1ccccc1)[C@H]1C(=O)O[C@H](c3ccccc3)[C@H](c3ccccc3)N1[C@@H]2c1ccc(OCCO)cc1` has a composite z-score of 0.909.
`O=C1C2C=CC(C(O)C3CC=CCC3)N(n3cnnc3)C2C(=O)N1Cc1ccccc1` (centres undefined) showed a composite z-score of -1.05.
`CC(C)C(O)C1C=CC2C(=O)N(C)C(=O)C2N1N1CCCCC1` (centres undefined) gave a composite z-score of 0.315.
With `COC(=O)[C@@]1(Cc2ccc(F)cc2)[C@H]2c3cc(C(=O)N4CCCC4)n(CCc4ccc(OC)c(Br)c4)c3C[C@H]2CN1C(=O)c1ccccc1` the composite z-score was -0.0473.
`COCCOC(=O)N1C(=O)[C@@]2(c3cc(C#CC4=CCCCC4)ccc31)[C@H](C(=O)N1CCN(c3ncccn3)CC1)[C@H]1C(=O)O[C@H](c3ccccc3)[C@H](c3ccccc3)N1[C@@H]2c1ccc(OCCO)cc1` showed a composite z-score of 0.554.
For `O=C1OCC=C[C@H]2OC34C=CCN(CCN5CCOCC5)C(=O)[C@H]3N(CCCCCCO)C(=O)[C@@H]4[C@@H]12` (some centres undefined), the composite z-score was 0.0056.
`NC(=O)[C@]1(Cc2ccccc2)N=C(c2ccc(OCCCO)cc2)O[C@@H]1c1ccccc1` showed a composite z-score of -0.165.
`COc1ccccc1CN1C(=O)c2ccccc2[C@](Cc2ccccc2I)(C(=O)NCc2ccccc2)[C@@H]1c1ccc(CO)cc1` gave a composite z-score of -0.373.
`CCCCN1CC=CC23O[C@@H]4C=CCCOC(=O)C4[C@H]2C(=O)N(CCCO)[C@@H]3C1=O` (some centres undefined) showed a composite z-score of 0.217.
`CC(C)NC(=O)[C@@]1(c2ccc([N+](=O)[O-])cc2)CC(=O)N(C(C)C)[C@@H]1c1ccc(CO)cc1` gave a composite z-score of -1.14.
`O=C1NC(=O)C2C1C=CC(C(O)c1cccs1)N2Nc1ccccn1` (centres undefined) gave a composite z-score of 0.0671.
`CN(C)CCCCNC(=O)[C@@H]1C[C@@H]2C(=O)N[C@@H](CCCCN)C(=O)N2[C@@H]1c1cccc(OCCO)c1` showed a composite z-score of -0.989.
`C=CC[C@]1(C(=O)O)N=C(c2ccc(OCCCO)cc2)O[C@H]1c1ccccc1CN=[N+]=[N-]` showed a composite z-score of -0.383.
